From the supplement of paper PMC12350171
Where a name gives a salt, the structure may show the parent alone.

test system: Salmonella enterica typhimurium; assay: growth AUC normalised to DMSO control (fraction of control); higher = less growth inhibition, active = hit call of the paper; settings: 20 µM;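 active = AUC significantly below DMSO controls by Student t-fit with adjusted P under 0.01; inactive = not significantly reduced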
Summary of the method: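 Pathogens passaged twice anaerobically were inoculated at a starting OD578 of 0.01 into pre-reduced mGAM plates with drug at 20 μM and 1% DMSO, sealed with breathable membranes. Haemophilus parainfluenzae medium was supplemented with hemin and NAD. OD578 was read hourly for 24 h, with three biological replicates. Growth-curve AUC was computed by the trapezoidal rule up to the exponential-to-stationary transition and normalised to DMSO controls on the same plate.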

| SMILES | growth AUC normalised to DMSO control |
| --- | --- |
| CN(C)CCOC(c1ccccc1)c1ccccc1 [Diphenhydramine hydrochloride] | 0.993 (inactive) |
| COC(=O)C1=C(C#N)NC(C)=C(C(=O)OC(C)C)C1c1cccc([N+](=O)[O-])c1 (stereo not given) [Nilvadipine] | 1.01 (inactive) |
| Nc1nc2n[nH]nc2c(=O)[nH]1 [Azaguanine-8] | 1.01 (inactive) |
| CCN(CC)CCOC(=O)C(Cc1cccc2ccccc12)CC1CCCO1 (stereo not given) [Nafronyl oxalate] | 0.985 (inactive) |
| O=c1n(CCCN2CCN(c3cccc(Cl)c3)CC2)nc2ccccn12 [Trazodone hydrochloride] | 0.992 (inactive) |
| CCCOc1ccc(C(=O)OCCN(CC)CC)cc1N [Proparacaine hydrochloride] | 1 (inactive) |
| CN1CCCN(C(c2ccccc2)c2ccc(Cl)cc2)CC1 (stereo not given) [Homochlorcyclizine dihydrochloride] | 0.971 (inactive) |
| CCCCOC(=O)c1ccc(N)cc1 [Butamben] | 0.994 (inactive) |
| OC(CCN1CCCCC1)(c1ccccc1)c1ccccc1 [Pridinol methanesulfonate salt] | 0.993 (inactive) |
| CCCNC(C)C(=O)Nc1ccccc1C (stereo not given) [Prilocaine hydrochloride] | 0.987 (inactive) |
| COc1cccc2c1C(=O)c1c(O)c3c(c(O)c1C2=O)C[C@@](O)(C(=O)CO)C[C@@H]3O[C@H]1C[C@H](N)[C@H](O)[C@H](C)O1 [Doxorubicin hydrochloride] | 0.942 (active) |
| CCC(=O)OCC(=O)[C@@]1(OC(=O)CC)[C@H](C)C[C@H]2[C@H]3[C@H]([C@@H](O)C[C@@]21C)[C@@]1(C)C=CC(=O)C=C1C[C@H]3Cl [Alclometasone dipropionate] | 1 (inactive) |
| Nc1nc(N)nc(-c2cc(Cl)ccc2Cl)n1 [Irsogladine maleate] | 0.998 (inactive) |
| CC(C)(C)NCC(O)c1ccc(O)c(CO)c1 (stereo not given) [Salbutamol] | 0.985 (inactive) |
| C[C@H](CCC(=O)O)[C@H]1CC[C@H]2[C@@H]3[C@@H](O)C[C@@H]4C[C@H](O)CC[C@]4(C)[C@H]3CC[C@]12C [Urosiol] | 0.971 (inactive) |
| OCCN1C[C@H](O)[C@@H](O)[C@H](O)[C@H]1CO [Miglitol] | 0.991 (inactive) |
| CCCC(CCC)C(=O)O [Valproic acid] | 1.01 (inactive) |
| CCOC(=O)c1ccc(N)cc1 [Benzocaine] | 1.02 (inactive) |
| CCSc1ccc2c(c1)N(CCCN1CCN(C)CC1)c1ccccc1S2 [Thiethylperazine maleate] | 1 (inactive) |
| COC(=O)Nc1nc2cc(C(=O)c3ccc(F)cc3)ccc2[nH]1 [Flubendazol] | 1.02 (inactive) |

| SMILES | growth AUC normalised to DMSO control |
| --- | --- |
| O=C(Cn1ccnc1[N+](=O)[O-])NCCO [Etanidazole] | 1.01 (inactive) |
| Cc1cccc(N(C)C(=S)Oc2ccc3ccccc3c2)c1 [Tolnaftate] | 0.953 (inactive) |
| CCC(C)n1ncn(-c2ccc(N3CCN(c4ccc(OCC5COC(Cn6cncn6)(c6ccc(Cl)cc6Cl)O5)cc4)CC3)cc2)c1=O (stereo not given) [Itraconazole] | 1.01 (inactive) |
| C[C@]12C[C@H](O)[C@H]3[C@@H](CCC4=CC(=O)CC[C@@]43C)[C@@H]1CC[C@@H]2C(=O)CO [Corticosterone] | 1 (inactive) |
| Nc1c(Br)cc(Br)cc1CN[C@H]1CC[C@H](O)CC1 [Ambroxol hydrochloride] | 0.979 (inactive) |
| O=C(O)c1cn(C2CC2)c2cc(N3CCNCC3)c(F)cc2c1=O [Ciprofloxacin hydrochloride monohydrate] | 0.00833 (active) |
| OCCOCCN1CCN(C(c2ccccc2)c2ccc(Cl)cc2)CC1 (stereo not given) [Hydroxyzine dihydrochloride] | 0.992 (inactive) |
| CN1CCC(OC(c2ccccc2)c2ccccc2)CC1 [Diphenylpyraline hydrochloride] | 0.988 (inactive) |
| NCc1ccc(S(N)(=O)=O)cc1 [Mafenide hydrochloride] | 1 (inactive) |
| O=C(O)CCc1nc(-c2ccccc2)c(-c2ccccc2)o1 [Oxaprozin] | 1.02 (inactive) |
| CCN(CC)CCNC(=O)c1cc(Br)c(N)cc1OC [Bromopride] | 1.01 (inactive) |
| CN(C/C=C/c1ccccc1)Cc1cccc2ccccc12 [Naftifine hydrochloride] | 1.01 (inactive) |
| Nc1nc(=O)n([C@@H]2CS[C@H](CO)O2)cc1F [(-) Emtricitabine] | 0.995 (inactive) |
| CC(C(=O)O)c1ccc(C(=O)c2cccs2)cc1 (stereo not given) [Suprofen] | 0.987 (inactive) |
| OCCN1CCN(CCCN2c3ccccc3C=Cc3ccccc32)CC1 [Opipramol dihydrochloride] | 0.981 (inactive) |
| c1ccc(CC2=NCCN2)cc1 [Tolazoline hydrochloride] | 1.01 (inactive) |
| CC=C(C)C(=O)OC1C(OC(C)=O)C2(CO)C(O)CC3(C)C(=CCC4C5(C)CCC(OC6OC(C(=O)O)C(OC7OC(CO)C(O)C(O)C7O)C(O)C6OC6OC(CO)C(O)C(O)C6O)C(C)(CO)C5CCC43C)C2CC1(C)C (stereo not drawn) [Beta-Escin] | 0.997 (inactive) |
| N=C(N)N/N=C/c1c(Cl)cccc1Cl [Guanabenz acetate] | 0.936 (active) |
| CCN1CCC[C@H]1CNC(=O)c1c(OC)ccc(Br)c1OC [Remoxipride hydrochloride] | 1.01 (inactive) |
| C/C=C(/C(=C/C)c1ccc(O)cc1)c1ccc(O)cc1 [Dienestrol] | 1 (inactive) |
